PubChem BioAssay
The source made the active and inactive calls. Unless noted, how the calls were made is not given here.

What was measured:
[1] = HepG2 liver cancer cell viability effects, profiling panel, resazurin fluorescence, 24 h, PK04 Diversity Set (AID 1172); details: higher = more signal
[2] = basal S. cerevisiae growth modulation, no modifier, primary screen, OD600, strain BY4716, 24 h, basal condition (AID 1173); details: OD600, 24 h, higher = more signal, called active from +8 up or from −8 down
[3] = MM1S myeloma cell viability, profiling panel, resazurin fluorescence, basal, 24 h, PK04 Diversity Set (AID 1174); details: higher = more signal, called active from +8 up or from −8 down;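 further: MM1S multiple myeloma cell line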
[4] = target: Dihydroorotate dehydrogenase (quinone), mitochondrial (Plasmodium falciparum (isolate 3D7)) (UniProt Q08210); assay: PfDHODH enzyme inhibitors, primary screen, biochemical, C-terminal His tag, absorbance 600 nm (AID 1175); details: DCIP absorbance 600 nm, higher = more signal, called active from +8 up or from −8 down;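 further: recombinant parasite enzyme with a five histidine tag at its C terminus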
[5] = P. aeruginosa biofilm formation inhibitors, primary screen, strain PAO1, LB-PBS medium, absorbance 600 nm (AID 1176); details: P. aeruginosa PAO1 growth/biofilm, A600, 12 h; higher = more signal
[6] = S. cerevisiae RM11-1a growth modifiers, primary screen, strain RM11-1a, OD600, basal, 24 h (AID 1177); details: OD600, 24 h, higher = more signal, called active from +8 up or from −8 down;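 further: cultures grown under basal conditions with no added stressor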
[7] = E. coli acrAB mutant growth effects, primary screen, E. coli filamentation inducers, strain DRC39, OD650, 24 h (AID 1178); details: higher = more signal, called active from +8 up or from −8 down;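 further: growth measured as culture turbidity by optical density at 650 nm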
[8] = E. coli acrAB mutant growth effects, primary screen, E. coli filamentation inducers, strain DRC39, OD650, 48 h (AID 1179);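 further: screen aims at cell division blockers that make cells filament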; details: E. coli DRC39 delta-acrAB growth, higher = more signal, called active from +8 up or from −8 down
[9] = RPMI8226 myeloma cell viability, profiling panel, resazurin fluorescence, basal, 24 h, PK04 Diversity Set (AID 1180); details: higher = more signal;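 further: RPMI8826 multiple myeloma cell line at 5000 cells per well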
[10] = target: E3 ubiquitin-protein ligase XIAP (Homo sapiens) (UniProt P98170); assay: XIAP binders, primary screen, biophysical, small-molecule microarray, fluorescence 635 nm (AID 1181); details: small-molecule microarray binding, higher = more signal;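 further: score merges 667 nm emission and signal to noise over triplicate slides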
[11] = test system: XIP peptide (Xip251-270) binding; assay: small-molecule binders of XIP peptide, primary screen, biochemical, small-molecule microarray, fluorescence 635/667 nm, 0.1 µg/mL protein (AID 1182); details: fluorescent protein binding, 635 nm, higher = more signal, called active from +8 up or from −8 down
XIP peptide (Xip251-270) = assay: small-molecule binders of XIP peptide, primary screen, biochemical, small-molecule microarray, fluorescence 635/667 nm, 0.5 µg/mL protein (AID 1183); details: small-molecule microarray binding, fluorescence 635 nm; higher = more signal
[12] = Plasmodium falciparum growth inhibition, primary screen, strain 3D7, DAPI fluorescence, 100 nL (AID 1184);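 further: parasites grown inside human red blood cells in medium with human serum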; details: P. falciparum 3D7 growth, 3 d, higher = more signal
[13] = target: Homeobox protein Hox-A13 (Mus musculus) (UniProt Q62424); assay: inhibitors of HoxA13-DNA binding, primary screen, biochemical, fluorescence polarization, labeled oligonucleotide (AID 1185); details: 15 min, higher = more signal, called active from +8 up or from −8 down
[14] = inhibitors of hydroxyurea-induced Chk1 phosphorylation, primary screen, imaging, HeLa, phospho-Chk1 antibody, percent positive cells (AID 1186); details: hydroxyurea-induced phospho-Chk1 immunofluorescence imaging, higher = more signal
[15] = inhibitors of hydroxyurea-induced Chk1 phosphorylation, primary screen, imaging, HeLa, phospho-Chk1 nuclear intensity (AID 1187); details: hydroxyurea-induced phospho-Chk1 immunofluorescence imaging, higher = more signal

Dihydroorotate dehydrogenase (quinone), mitochondrial (Plasmodium falciparum (isolate 3D7)), sequence (Q08210 whole entry, looked up): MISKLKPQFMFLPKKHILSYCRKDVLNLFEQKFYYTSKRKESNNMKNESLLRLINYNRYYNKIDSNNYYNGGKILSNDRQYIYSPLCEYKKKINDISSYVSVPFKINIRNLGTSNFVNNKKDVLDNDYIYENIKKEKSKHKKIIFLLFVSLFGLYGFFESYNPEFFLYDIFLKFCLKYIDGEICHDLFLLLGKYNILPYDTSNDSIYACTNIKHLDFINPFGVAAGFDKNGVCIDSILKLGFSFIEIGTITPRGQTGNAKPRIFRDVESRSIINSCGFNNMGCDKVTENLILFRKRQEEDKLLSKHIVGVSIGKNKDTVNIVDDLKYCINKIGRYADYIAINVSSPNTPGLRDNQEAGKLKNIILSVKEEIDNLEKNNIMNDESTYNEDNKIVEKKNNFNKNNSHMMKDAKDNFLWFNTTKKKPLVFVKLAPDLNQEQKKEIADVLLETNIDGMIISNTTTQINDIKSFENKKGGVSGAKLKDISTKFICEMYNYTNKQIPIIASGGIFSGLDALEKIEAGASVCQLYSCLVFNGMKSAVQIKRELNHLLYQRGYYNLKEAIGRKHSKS
E3 ubiquitin-protein ligase XIAP (Homo sapiens), sequence (P98170 whole entry, looked up): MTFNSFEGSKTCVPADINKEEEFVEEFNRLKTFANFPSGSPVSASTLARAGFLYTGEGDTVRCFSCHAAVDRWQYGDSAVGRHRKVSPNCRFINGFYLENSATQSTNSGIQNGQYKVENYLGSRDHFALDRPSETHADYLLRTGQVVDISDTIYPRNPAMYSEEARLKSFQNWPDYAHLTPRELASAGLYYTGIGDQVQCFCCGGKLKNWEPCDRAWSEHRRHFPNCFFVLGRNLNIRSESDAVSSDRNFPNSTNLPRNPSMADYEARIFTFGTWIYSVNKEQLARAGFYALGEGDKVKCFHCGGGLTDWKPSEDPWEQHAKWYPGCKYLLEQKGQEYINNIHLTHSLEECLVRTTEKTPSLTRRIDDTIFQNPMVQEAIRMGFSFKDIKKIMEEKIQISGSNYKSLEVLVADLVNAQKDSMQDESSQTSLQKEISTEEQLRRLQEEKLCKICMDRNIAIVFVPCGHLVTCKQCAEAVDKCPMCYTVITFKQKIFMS
Homeobox protein Hox-A13 (Mus musculus), sequence (Q62424 whole entry, looked up): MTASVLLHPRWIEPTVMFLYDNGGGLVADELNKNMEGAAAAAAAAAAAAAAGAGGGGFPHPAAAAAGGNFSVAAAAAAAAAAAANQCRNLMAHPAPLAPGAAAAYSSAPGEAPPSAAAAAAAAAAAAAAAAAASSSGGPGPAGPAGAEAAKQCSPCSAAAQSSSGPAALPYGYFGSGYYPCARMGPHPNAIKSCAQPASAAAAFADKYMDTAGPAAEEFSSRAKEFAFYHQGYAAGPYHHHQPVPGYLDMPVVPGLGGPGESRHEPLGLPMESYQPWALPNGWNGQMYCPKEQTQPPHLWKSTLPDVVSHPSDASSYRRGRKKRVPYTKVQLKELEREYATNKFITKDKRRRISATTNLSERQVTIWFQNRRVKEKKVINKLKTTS

COc1ccc([Si](C)(C)[C@H]2[C@H](CCn3cc([C@H](O)c4ccccc4)nn3)O[C@@]3(C(=O)N(C)c4c(Br)cc(C)cc43)[C@@H]2C)cc1
z-score [1]: -2.69
z-score [2]: -0.691 (inactive)
z-score [3]: -3.29 (inactive)
composite z-score [4]: 1.19 (inactive)
z-score [5]: 1.03 (inactive)
z-score [6]: 1.01 (inactive)
z-score [7]: 0.566 (inactive)
z-score [8]: 0.132 (inactive)
z-score [9]: -5.5
composite z-score [10]: 0.0512
composite z-score [11]: 0.424 (inactive)
composite z-score (XIP peptide (Xip251-270)): 0.586
z-score [12]: -2.41
z-score [13]: -2.54 (inactive)
z-score [14]: -0.66 (inactive)
z-score [15]: -0.0953 (inactive)

CC(C)=CCN(C(=O)C#Cc1ccccc1)[C@H](CO)c1ccccc1
z-score [1]: -3.85
z-score [2]: -0.192 (inactive)
z-score [3]: -5.79 (inactive)
composite z-score [4]: 0.885 (inactive)
z-score [5]: -0.0218 (inactive)
z-score [6]: 3.26 (inactive)
z-score [7]: 0.163 (inactive)
z-score [8]: -2.57 (inactive)
z-score [9]: -5.82
composite z-score [10]: 0.165
composite z-score [11]: -0.415 (inactive)
composite z-score (XIP peptide (Xip251-270)): -0.0445
z-score [12]: -1.83
z-score [13]: -7.52 (inactive)
z-score [14]: -0.956 (inactive)
z-score [15]: -0.6 (inactive)

COCC(=C=CC[C@@H](O)c1cccc(OCCO)c1)C[C@@H](O)COCc1ccccc1
z-score [1]: 0.744
z-score [2]: -0.353 (inactive)
z-score [3]: 0.629 (inactive)
composite z-score [4]: -2.13 (inactive)
z-score [5]: 0.13 (inactive)
z-score [6]: -2.24 (inactive)
z-score [7]: 0.481 (inactive)
z-score [8]: 0.392 (inactive)
z-score [9]: 0.629
composite z-score [10]: 1.16
composite z-score [11]: 0.0062 (inactive)
composite z-score (XIP peptide (Xip251-270)): 0.0674
z-score [12]: -1.71
z-score [13]: -3.67 (inactive)
z-score [14]: -0.789 (inactive)
z-score [15]: -0.407 (inactive)

C=C(C(=O)CC[C@@H](OC(C)=O)c1cccc(OCCO)c1)C(C)C
z-score [1]: -1.1
z-score [2]: -1.03 (inactive)
z-score [3]: -0.353 (inactive)
composite z-score [4]: -0.842 (inactive)
z-score [5]: 0.26 (inactive)
z-score [6]: 1.11 (inactive)
z-score [7]: -1.29 (inactive)
z-score [8]: -1.06 (inactive)
z-score [9]: 0.173
composite z-score [10]: 0.686
composite z-score [11]: 0.723 (inactive)
composite z-score (XIP peptide (Xip251-270)): 0.436
z-score [12]: -1.01
z-score [13]: -4.41 (inactive)
z-score [14]: -0.0088 (inactive)
z-score [15]: 0.158 (inactive)

COC(=O)[C@@]1(CCC(=O)OC(C)(C)C)N=C(c2ccc(OCCCO)cc2)O[C@H]1c1ccccc1CN=[N+]=[N-]
z-score [1]: 0.118
z-score [2]: 0.696 (inactive)
z-score [3]: -1.79 (inactive)
composite z-score [4]: 0.507 (inactive)
z-score [5]: 0.563 (inactive)
z-score [6]: 1.56 (inactive)
z-score [7]: 0.224 (inactive)
z-score [8]: -0.0915 (inactive)
z-score [9]: -2.11
composite z-score [10]: 0.165
composite z-score [11]: 1.63 (inactive)
composite z-score (XIP peptide (Xip251-270)): 0.512
z-score [12]: -2.27
z-score [13]: -1.11 (inactive)
z-score [14]: -0.25 (inactive)
z-score [15]: 0.0025 (inactive)

COc1cc(OC)c(C(O)C2C=CC3C(=O)N(c4ccccc4)C(=O)C3N2Nc2ccccc2F)cc1Br (stereo not given)
z-score [1]: -0.384
z-score [2]: -1.22 (inactive)
z-score [3]: -0.898 (inactive)
composite z-score [4]: -0.92 (inactive)
z-score [5]: 1.32 (inactive)
z-score [6]: 0.298 (inactive)
z-score [7]: -0.529 (inactive)
z-score [8]: -0.595 (inactive)
z-score [9]: -2.08
composite z-score [10]: 0.0245
composite z-score [11]: 0.166 (inactive)
composite z-score (XIP peptide (Xip251-270)): 0.758
z-score [12]: 1.74
z-score [13]: -1.47 (inactive)
z-score [14]: 0.195 (inactive)
z-score [15]: -0.0782 (inactive)

COC(=O)[C@@]1(Cc2ccc(OC)cc2)[C@H]2c3cc(C(=O)N(C)C)n(Cc4ccsc4Br)c3C[C@H]2CN1C(=O)c1ccccc1
z-score [1]: -0.0214
z-score [2]: 1.52 (inactive)
z-score [3]: -0.807 (inactive)
composite z-score [4]: 0.184 (inactive)
z-score [5]: 0.0539 (inactive)
z-score [6]: 1.89 (inactive)
z-score [7]: -0.656 (inactive)
z-score [8]: -0.377 (inactive)
z-score [9]: -0.907
composite z-score [10]: 0.452
composite z-score [11]: 0.197 (inactive)
composite z-score (XIP peptide (Xip251-270)): 0.793
z-score [12]: -1.02
z-score [13]: -1.15 (inactive)
z-score [14]: 0.0352 (inactive)
z-score [15]: 0.984 (inactive)

C[C@@H](OCc1ccccc1)C1NC(=O)[C@@]23C(=O)N[C@@H](Cc4ccccc4)C2[C@H](C)[C@@]2(C)O[C@H]2C3/C=C/C/C=C\CNC(=O)[C@H](Cc2ccccc2)NC1=O (stereo not given in full)
z-score [1]: -0.515
z-score [2]: -1.29 (inactive)
z-score [3]: -0.614 (inactive)
composite z-score [4]: -0.199 (inactive)
z-score [5]: 0.0359 (inactive)
z-score [6]: -0.658 (inactive)
z-score [7]: 2.13 (inactive)
z-score [8]: 0.5 (inactive)
z-score [9]: -0.302
composite z-score [10]: -0.0565
composite z-score [11]: -0.0678 (inactive)
composite z-score (XIP peptide (Xip251-270)): -0.0412
z-score [12]: -2.45
z-score [13]: -5.7 (inactive)
z-score [14]: 0.0781 (inactive)
z-score [15]: 0.544 (inactive)

COCCOC(=O)N1C(=O)[C@@]2(c3cc(C#CCC(C(=O)OC)C(=O)OC)ccc31)[C@H](C(=O)N1CCCCCCC1)[C@H]1C(=O)O[C@H](c3ccccc3)[C@H](c3ccccc3)N1[C@@H]2c1ccccc1OCCO
z-score [1]: 0.194
z-score [2]: 0.63 (inactive)
z-score [3]: 0.683 (inactive)
composite z-score [4]: 0.256 (inactive)
z-score [5]: 1.45 (inactive)
z-score [6]: 1.62 (inactive)
z-score [7]: -0.82 (inactive)
z-score [8]: -1.29 (inactive)
z-score [9]: 0.0277
composite z-score [10]: 0.212
composite z-score [11]: 2.48 (inactive)
composite z-score (XIP peptide (Xip251-270)): 0.483
z-score [12]: -2.4
z-score [13]: 4.77 (inactive)
z-score [14]: 0.122 (inactive)
z-score [15]: 0.0392 (inactive)

C=CC[C@]1(C(=O)NCc2ccccc2)COC(c2ccc(OCCCO)cc2)=N1
z-score [1]: -0.137
z-score [2]: -1.92 (inactive)
z-score [3]: -1.4 (inactive)
composite z-score [4]: -0.267 (inactive)
z-score [5]: -0.0025 (inactive)
z-score [6]: 0.02 (inactive)
z-score [7]: 0.729 (inactive)
z-score [8]: -0.145 (inactive)
z-score [9]: -0.874
composite z-score [10]: 0.001
composite z-score [11]: -0.398 (inactive)
composite z-score (XIP peptide (Xip251-270)): 0.779
z-score [12]: -0.823
z-score [13]: -4.86 (inactive)
z-score [14]: -0.059 (inactive)
z-score [15]: -0.0405 (inactive)
